Consider 41 compounds from ChEMBL document CHEMBL3433997, “St. Jude Leishmania screening dataset” (2016).

What all share (format): functional
Experiment [1] addresses Solute carrier family 2, facilitated glucose transporter member 1 (Homo sapiens) (UniProt P11166). The experiment can be described thus: ST_JUDE_LEISH: Cytotoxicity at 2uM final concentration against transgenic Leishmania Mexicana promastigotes LmGLUT1 that are glucose transport deficient and complemented with the human glucose transporter GLUT1. Activity is measured by DNA content using SYBR green in vitro.

Experiment [2] deals with Hexose transporter 1 (Plasmodium falciparum) (UniProt O97467). The experiment in a line: ST_JUDE_LEISH: Cytotoxicity at 2uM final concentration against transgenic Leishmania Mexicana promastigotes LmPfHT that are glucose transport deficient and complemented with the Plasmodium falciparum hexose transporter. Activity is measured by DNA content using SYBR green in vitro.
Experiment [3] has as its target Glucose transporter (Leishmania mexicana) (UniProt O61059). The experiment can be described thus: ST_JUDE_LEISH: Cytotoxicity at 2uM final concentration against transgenic Leishmania Mexicana promastigotes LmGT2 that are glucose transport deficient and complemented with the L. Mexicana glucose transporter 2. Activity is measured by DNA content using SYBR green in vitro.

Chain of Solute carrier family 2, facilitated glucose transporter member 1 (Homo sapiens) (P11166 whole entry): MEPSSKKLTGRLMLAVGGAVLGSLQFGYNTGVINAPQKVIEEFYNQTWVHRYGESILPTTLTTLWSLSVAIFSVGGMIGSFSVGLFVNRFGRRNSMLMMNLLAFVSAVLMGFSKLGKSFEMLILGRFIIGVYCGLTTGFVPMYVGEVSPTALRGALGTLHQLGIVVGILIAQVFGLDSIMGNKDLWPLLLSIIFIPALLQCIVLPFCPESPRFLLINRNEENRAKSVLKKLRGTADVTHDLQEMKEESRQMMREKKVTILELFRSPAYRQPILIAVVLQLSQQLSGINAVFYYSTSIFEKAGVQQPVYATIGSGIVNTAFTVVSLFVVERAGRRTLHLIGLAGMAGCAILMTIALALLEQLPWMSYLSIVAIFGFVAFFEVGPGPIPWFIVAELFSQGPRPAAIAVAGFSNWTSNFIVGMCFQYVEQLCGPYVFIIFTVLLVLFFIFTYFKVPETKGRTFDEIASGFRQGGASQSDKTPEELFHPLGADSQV

For the compound `Cc1cc(Nc2ccc(Cl)cc2)n2nc(C(F)(F)F)nc2n1`, the inhibition in experiment [1] came out at 0.02%; in experiment [2], 0.17%; in experiment [3], 0.13%.

With `O=C(C=Cc1ccc(Br)cc1)N1CCC(CCN2CCC(c3c[nH]c4ccccc34)CC2)CC1`, the inhibition in experiment [1] is 4.46%; in experiment [2], 8.48%; in experiment [3], 4.25%.

For the compound `Cc1cccc(CN2CCCC3(CCN(Cc4ccccc4O)C3)C2)c1` (stereo not drawn), the inhibition in experiment [1] is 2.62%; in experiment [2], 1.27%; in experiment [3] it was -0.38%.

On to `NC1=NC(c2ccccc2)(c2ccccc2)C(=O)N1CC1CCC1`, for which the inhibition stood at 0.06% in experiment [1], 2.21% in experiment [2] and 0.31% in experiment [3].

Take `Cc1ccc(CN2CCCCC(NC(=O)c3cc4ccccc4s3)C2)cc1` (stereo not drawn): the inhibition in experiment [1] is 0.16%; in experiment [2] it was 0.49%; in experiment [3] it was -8.68%.

With `COc1ccc(-c2csc(N(CCCN(C)C)C(=O)c3cc4c(C)nn(-c5ccccc5)c4s3)n2)cc1`, the inhibition is 0.66% in experiment [1], -0.63% in experiment [2] and 2.84% in experiment [3].

Turning to `CC(=O)c1cccc2cc(C(=O)NC3CCC(CCN4CCc5ccc(C#N)cc5C4)CC3)[nH]c12` (stereo not drawn), the figures for the inhibition in experiment [1], in experiment [2] and in experiment [3] were 2.35%, 2% and -0.27%, respectively.

Regarding `Cc1cc2nc(-c3cccc(C(=O)NC4CCN(Cc5ccccc5)CC4)c3)[nH]c2cc1C`, the results for the inhibition in experiment [1], in experiment [2] and in experiment [3] were 1.16%, 1.99% and 1.84%, respectively.

Take `Cc1ccc(NC(=O)NC2CCN(CCC(NC(=O)Cc3ccccc3)c3ccc(Cl)c(Cl)c3)CC2)cc1` (stereo not drawn): the inhibition is -2.11% in experiment [1], -2.83% in experiment [2] and -3.14% in experiment [3].

With `Cc1cccc2c3c([nH]c12)C1(CCN(Cc2ccccc2)CC1)NC(C(=O)NCc1ccccc1)C3` (stereo not drawn), the inhibition in experiment [1] is 0.05%; in experiment [2] it was -0.76%; in experiment [3], 0.87%.

Take `Cc1cc(N2Cc3ccccc3C2)nc(Nc2ccc(S(=O)(=O)N3CCOCC3)cc2)n1`: the inhibition is 1.54% in experiment [1], 2% in experiment [2] and 1.21% in experiment [3].

Turning to `COc1c(C2CCN(CCCCNC(=O)c3ccc(-c4ccc(C#N)cc4)cc3)CC2)cc(Cl)c2c1CCCC2`, the inhibition in experiment [1] turned out to be 1.68%; in experiment [2], 2.86%; in experiment [3] it was 0.77%.

`O=C(Nc1cccc(-c2cc3ccccc3[nH]2)c1)C1CCN(Cc2ccccc2O)CC1`: the inhibition came out at 10.3% in experiment [1], 9.31% in experiment [2] and 8.56% in experiment [3].

As for `O=C1NC(C(=O)Nc2ccccc2)C(c2ccccc2)S1` (stereo not drawn), the inhibition in experiment [1] was -0.88%; in experiment [2] it was -1.96%; in experiment [3] it was -0.52%.

As for `Cc1ccccc1C1CCN(C2CCC(NC(=O)/C=C/c3ccccc3C(F)(F)F)CC2)CC1` (stereo not drawn), the figures for the inhibition in experiment [1], in experiment [2] and in experiment [3] were 3.47%, -0.14% and 4.39%, respectively.

For `CC1(C)N=C(N)N=C(N)N1OCc1cccc(C#N)c1`, the figures for the inhibition in experiment [1], in experiment [2] and in experiment [3] were 2.81%, 0.82% and 1.5%, respectively.

As to `CC[C@H](N/C(=N\c1ccc(-c2ccccc2)cc1)Nc1ccc(C#N)cc1O)c1ccccc1`, the inhibition in experiment [1] came out at 4.55%; in experiment [2], 3.4%; in experiment [3], 2.55%.

`O=C(/C=C/c1cccc(C(F)(F)F)c1)NCCCCCN1CCN(C(=O)Nc2ccc(Cl)c(Cl)c2)CC1`: the values for the inhibition in experiment [1], in experiment [2] and in experiment [3] were 2.21%, 2.33% and 1.97%, respectively.

As to `NC1CCN(Cc2ccc(-c3ccc(-c4nc5cc(F)ccc5[nH]4)cc3)cc2)C1` (stereo not drawn), the inhibition in experiment [1] is 6.38%; in experiment [2] it was 4.78%; in experiment [3], -0.01%.

On to `Fc1cccc(COc2ccc(-n3ccc4c(NCCCn5ccnc5)ncnc43)cc2Cl)n1`, for which the inhibition stood at 1.74% in experiment [1], 2.45% in experiment [2] and 1.59% in experiment [3].

Take `COc1ccc2nccc(C(=O)NC3CCC(CCN4CCc5cc(C#N)ccc5C4)CC3)c2c1` (stereo not drawn): the inhibition in experiment [1] was found to be 7.23%; in experiment [2], 5.23%; in experiment [3] it was 6.71%.

Turning to `CCN(CC)CCN(Cc1ccc(-c2ccc(C(F)(F)F)cc2)cc1)C(=O)Cn1cc(CCCCc2cccc(F)c2F)c(=O)c2ccccc21`, the figures for the inhibition in experiment [1], in experiment [2] and in experiment [3] were 7.95%, 6.93% and 10.4%, respectively.

For `CCn1ccc2c(N3CCCCS3(=O)=O)cc(C(=O)N[C@@H](Cc3ccccc3)[C@H](O)CNC3CCCCC3)cc21`, the figures for the inhibition in experiment [1], in experiment [2] and in experiment [3] were 5.11%, 5.66% and 3.42%, respectively.

For the compound `Fc1ccc2[nH]c(-c3cccc(-c4ccc(CNCC5CCCO5)cc4)c3)nc2c1` (stereo not drawn), the inhibition was 1.13% in experiment [1], -3.6% in experiment [2] and -1.42% in experiment [3].

As to `CC(C)(C)C(=O)Nc1c(-c2cc(=O)oc3cc4c(cc23)CCC4)oc2ccccc12`, the inhibition in experiment [1] was 4.02%; in experiment [2], 4.1%; in experiment [3], 5.42%.

On to `CCOc1cccc(C2c3c(oc4ccccc4c3=O)C(=O)N2CCN(CC)CC)c1` (stereo not drawn), for which the inhibition in experiment [1] stood at 4.85%; in experiment [2] it was 2.93%; in experiment [3], 3.34%.

`COc1ccc(CN2CCC(N3CCc4cc(NC(=O)c5cc(C)on5)ccc43)C2)cc1Cl` (stereo not drawn): the inhibition in experiment [1] is -0.2%; in experiment [2] it was -3.51%; in experiment [3], 0.69%.

On to `COc1nc2c(CCN3CC[C@@H](NCc4cc(C#N)c5c(c4)CCO5)[C@@H](O)C3)ccnc2cc1F`, for which the values for the inhibition in experiment [1], in experiment [2] and in experiment [3] were 7.43%, 4.07% and 0.66%, respectively.

For the compound `COc1cccc2cc(C(=O)N[C@@H](CC(C)C)C(=O)N[C@H](/C=N/NC(=O)N3CCN(C)CC3)CCc3ccccc3)oc12`, the inhibition was found to be 9.32% in experiment [1], 11.9% in experiment [2] and 8.39% in experiment [3].

As for `N=C(N)c1ccc(Nc2nc(Nc3ccc(-c4ccccc4)cc3)ncc2[N+](=O)[O-])cc1`, the inhibition stood at 3.15% in experiment [1], 3.65% in experiment [2] and 3.44% in experiment [3].

With `CC(CO)(CO)NCc1cc2c3ccccc3c(CNC(C)(CO)CO)cc2c2ccccc12`, the inhibition turned out to be 5.4% in experiment [1], 2.65% in experiment [2] and 2.67% in experiment [3].

For `COc1ccc(Nc2ncc3c(-c4cccc(NC(=O)Cc5ccncc5)c4)c[nH]c3n2)cc1OC`, the inhibition in experiment [1] was -0.87%; in experiment [2], -1.41%; in experiment [3] it was -1%.

Regarding `Cc1cc(-c2ccc3c(c2)CCN(CCC2CCC(NC(=O)/C=C/c4cccc(F)c4)CC2)CC3)on1` (stereo not drawn), the inhibition in experiment [1] is 2.32%; in experiment [2] it was 0.47%; in experiment [3] it was 3.42%.

Turning to `O=C(Nc1ccc(Cl)cc1)Nc1ccc(OCC(O)CN2CCCCC2)cc1` (stereo not drawn), the values for the inhibition in experiment [1], in experiment [2] and in experiment [3] were 7.33%, 8.27% and 7.64%, respectively.

`CC(C)CNc1c2c(nc3cnn(-c4c5c(nc6cn[nH]c46)CCCC5)c13)CCCC2`: the inhibition in experiment [1] was -3.17%; in experiment [2], -1.12%; in experiment [3] it was -2.14%.

`COc1ccnc(NCCCNCc2cn(S(=O)(=O)c3ccccc3)c3ccccc23)c1`: the inhibition in experiment [1] amounted to 2.74%; in experiment [2] it was 3.67%; in experiment [3], 0.11%.

In the case of `NC1CCN(CCc2ccc(NS(=O)(=O)c3ccc(-c4ccccc4)cc3)cc2)CC1`, the inhibition in experiment [1] is 0.64%; in experiment [2], -0.24%; in experiment [3] it was 0.08%.

Consider `CCN(CCCN1CCCCC1)c1cc(C)nc(Nc2ccc(C)cc2C)n1`, for which the inhibition in experiment [1] stood at 1.88%; in experiment [2], 1.53%; in experiment [3], 2.76%.

On to `CCc1ccc(Cc2cnc3nc(N)nc(N)c3c2C)cc1`, for which the inhibition in experiment [1] was found to be 8.4%; in experiment [2] it was 13.2%; in experiment [3], 8.26%.

Regarding `CCCCCCN(CCCCCC)CCCCNc1c2ccc(Cl)cc2nc2ccc(OC)cc12`, the inhibition in experiment [1] is -3.87%; in experiment [2], 0.39%; in experiment [3] it was 0.56%.

Turning to `Cc1c[nH]c(CCNC(=O)c2cc(-c3ccc(Cl)cc3)cs2)n1`, the values for the inhibition in experiment [1], in experiment [2] and in experiment [3] were 2.64%, 0.26% and 2.79%, respectively.

Usually inhibition stands for the drop in the measured response relative to a control, in per cent.
